Usually AC50 stands for the concentration at which the activity in the assay is half-maximal.

Some structures have more than one record in an assay (separate samples or runs), and their calls can disagree. The source made the active and inactive calls. Rule for the calls: active = hit-call score of the fitted dose curve at least 0.9, where 1 is the maximum; inactive = score below 0.9.

Read-out in the first assay: Plasminogen activator inhibitor-1 (PAI1), SERPINE1 (gene 5054)
Description: BSK_MyoF_PAI1: BioMAP Diversity Plus: MyoF Assay for Plasminogen activator inhibitor-1 (PAI1) Biomarker Activity (AID 2284256).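 For outcome: PAI-1 protein level measured by ELISA in fibroblast cultures; PAI-1 read 24 h after compound addition.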 Conditions: primary human lung fibroblasts. In outline:
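In this multiplexed primary-cell system, fibroblasts from human lung received compound for 24 h before ELISA detection of PAI-1; overt toxicity was checked by SRB (0.1%, TCA-fixed, 560 nm) in parallel wells.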
On to `NC(=O)C(F)(F)C(F)(F)F`, for which the result was inactive.
Still for that read-out and setting: under `Cc1ccc2c(c1N)C(=O)c1ccccc1C2=O` stands “inactive”.
With `CC(C)Nc1ccc(Nc2ccccc2)cc1`, the AC50 is 30.6 µM (active).
Turning to `N#Cc1cc([N+](=O)[O-])ccc1N`, the outcome was inactive.
Still for that read-out and setting: under `OCC(F)(F)OC(F)(F)C(F)(F)OC(F)(F)CO` stands “inactive”; under `O=C(O)C(F)(F)OC(F)(F)C(F)(F)OC(F)(F)C(=O)O`, “inactive”.
With `FC(F)(F)C(F)(C(F)(F)F)C(F)(F)C(F)(F)CC1CO1` (stereo not drawn), the outcome was inactive.
On the same count and under the same terms, under `O=C(O)C(F)(F)OC(F)(F)C(F)(F)OC(F)(F)F` stands “inactive”; under `C=CC(=O)OCC(F)(F)C(F)F`, “inactive”.
Still for that read-out and setting: under `O=S(=O)(F)C(F)(F)C(F)(F)C(F)(F)C(F)(F)C(F)(F)C(F)(F)C(F)(F)C(F)(F)F` stands “inactive”.
Regarding `O=c1ssc(Cl)c1Cl`, the AC50 is 11.1 µM (active).
In the case of `O=C(O)C(F)(OC(F)(F)C(F)(F)C(F)(F)F)C(F)(F)F` (stereo not drawn), the result was inactive.
Regarding `N#Cc1c(-c2ccc(Cl)cc2)[nH]c(C(F)(F)F)c1Br`, the concentration at half-maximal activity (AC50) was 20 µM (active).
Consider `CCOP(=S)(S)OCC`, for which the result was inactive.
Take `Cc1c([N+](=O)[O-])cc2c(c1[N+](=O)[O-])C(C)(C)CC2(C)C`: the outcome was inactive.
With `CCOP(=S)(OCC)SCSc1ccc(Cl)cc1`, the AC50 was 3.97 µM (active).
In the case of `O=C(O)C(F)(F)C(F)(F)C(=O)O`, the outcome was inactive.
Same read-out and setting: the entry for `O=C(O)C=CC(F)(C(F)(F)F)C(F)(F)F` is “inactive”.
On to `ClC(Cl)=C(c1ccc(Cl)cc1)c1ccccc1Cl`, for which the concentration at half-maximal activity (AC50) was 9.39 µM (active).
Take `C=CC(=O)OCC(CC)(COC(=O)C=C)COC(=O)C=C`: the AC50 was 2.7 µM (active).
In the case of `COC(=O)C(F)(F)C(F)(F)OC(F)(C(F)(F)F)C(F)(F)OC(F)=C(F)F` (stereo not drawn), the outcome was inactive.
Still for that read-out and setting: the entry for `O=S1(=O)OCC2C(CO1)C1(Cl)C(Cl)=C(Cl)C2(Cl)C1(Cl)Cl` (stereo not drawn) is “inactive”.
Still for that read-out and setting: the entry for `CCOP(=S)(OCC)SCS(=O)(=O)CC` is “inactive”.
On to `CC(Cl)CN(C)C` (stereo not drawn), for which the AC50 is 0.016 µM (active).
On to `CCOP(=S)(NC(C)C)Oc1ccccc1C(=O)OC(C)C` (stereo not drawn), for which the outcome was inactive.
The same measure, in the same setting: the entry for `CCOP(=S)(OCC)SCn1nnc2ccccc2c1=O` is “inactive”; for `O=P(OCC(Br)CBr)(OCC(Br)CBr)OCC(Br)CBr` (stereo not drawn) it is “inactive”.
Consider `c1ccc2c(c1)sc1ccccc12`, for which the result was inactive.
Regarding `OCC(F)(F)OC(F)(F)C(F)(F)OC(F)(F)C(F)(F)OC(F)(F)F`, the AC50 is 20.9 µM (active) and the result was inactive.
As for `Nc1ccc([N+](=O)[O-])cc1Cl`, the outcome was inactive.
Same read-out and setting: the entry for `CCCCC(CC)COC(=O)c1c(Br)c(Br)c(Br)c(Br)c1C(=O)OCC(CC)CCCC` (stereo not drawn) is “inactive”.
Regarding `CC(C)(C)c1ccccc1OP(=O)(Oc1ccccc1)Oc1ccccc1`, the AC50 was 20 µM (active).
For the compound `OCC(F)(F)OC(F)(F)C(F)(F)OC(F)(F)C(F)(F)OC(F)(F)CO`, the outcome was inactive.
With `CCCCOCCOP(=O)(OCCOCCCC)OCCOCCCC`, the AC50 is 0.0918 µM (active).
`CC(O)C(F)(F)C(F)(F)F` (stereo not drawn): the outcome was inactive.
For the compound `CCCCC(CC)COP(=O)(Oc1ccccc1)Oc1ccccc1` (stereo not drawn), the AC50 was 16 µM (active).
Turning to `COP(=O)(O)OC`, the result was inactive.
As for `COP(N)(=S)OC`, the result was inactive.

Read-out in a further assay: Eotaxin 3, CCL26 (gene 10344)
Description: BSK_BF4T_Eotaxin3: BioMAP Diversity Plus: BF4T Assay for Eotaxin 3 Biomarker Activity (AID 2284258). The conditions noted are these: primary human bronchial epithelial cells with fibroblasts. In outline: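 Co-culture of human bronchial epithelial cells and dermal fibroblasts, exposed to chemicals for 24 h versus DMSO. Eotaxin-3 quantified by ELISA; cytotoxicity checked in parallel cultures by sulforhodamine B total-protein staining.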
Regarding `NC(=O)C(F)(F)C(F)(F)F`, the result was inactive.
As for `OCC(F)(F)OC(F)(F)C(F)(F)OC(F)(F)CO`, the outcome was inactive.
Still for that read-out and setting: under `O=C(O)C(F)(F)OC(F)(F)C(F)(F)OC(F)(F)C(=O)O` stands “inactive”; under `FC(F)(F)C(F)(C(F)(F)F)C(F)(F)C(F)(F)CC1CO1` (stereo not drawn), “inactive”; under `O=C(O)C(F)(F)OC(F)(F)C(F)(F)OC(F)(F)F`, “inactive”.
Take `C=CC(=O)OCC(F)(F)C(F)F`: the outcome was inactive.
`O=S(=O)(F)C(F)(F)C(F)(F)C(F)(F)C(F)(F)C(F)(F)C(F)(F)C(F)(F)C(F)(F)F`: the result was inactive.
In the case of `O=C(O)C(F)(OC(F)(F)C(F)(F)C(F)(F)F)C(F)(F)F` (stereo not drawn), the result was inactive.
Same read-out and setting: under `O=C(O)C(F)(F)C(F)(F)C(=O)O` stands “inactive”; under `O=C(O)C=CC(F)(C(F)(F)F)C(F)(F)F`, “inactive”; under `COC(=O)C(F)(F)C(F)(F)OC(F)(C(F)(F)F)C(F)(F)OC(F)=C(F)F` (stereo not drawn), “inactive”.
Turning to `OCC(F)(F)OC(F)(F)C(F)(F)OC(F)(F)C(F)(F)OC(F)(F)F`, the AC50 was 49.2 µM (active) and the result was inactive.
Consider `OCC(F)(F)OC(F)(F)C(F)(F)OC(F)(F)C(F)(F)OC(F)(F)CO`, for which the outcome was inactive.
On the same count and under the same terms, under `CC(O)C(F)(F)C(F)(F)F` (stereo not drawn) stands “inactive”.

Read-out in a further assay: Interleukin-8 (IL8), CXCL8 (gene 3576)
Description: BSK_MyoF_IL8: BioMAP Diversity Plus: MyoF Assay for Interleukin-8 (IL8) Biomarker Activity (AID 2284261). The conditions noted are these: primary human lung fibroblasts. A digest of the protocol: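 DMSO-normalised, upward-fitted IL-8 ELISA signal; human lung fibroblasts, 24 h chemical treatment.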
In the case of `NC(=O)C(F)(F)C(F)(F)F`, the outcome was inactive.
On the same count and under the same terms, under `Cc1ccc2c(c1N)C(=O)c1ccccc1C2=O` stands “inactive”; under `CC(C)Nc1ccc(Nc2ccccc2)cc1`, “inactive”.
Same read-out and setting: under `N#Cc1cc([N+](=O)[O-])ccc1N` stands “inactive”; under `OCC(F)(F)OC(F)(F)C(F)(F)OC(F)(F)CO`, “inactive”.
Still for that read-out and setting: the entry for `O=C(O)C(F)(F)OC(F)(F)C(F)(F)OC(F)(F)C(=O)O` is “inactive”.
For `FC(F)(F)C(F)(C(F)(F)F)C(F)(F)C(F)(F)CC1CO1` (stereo not drawn), the result was inactive.
Same read-out and setting: the entry for `O=C(O)C(F)(F)OC(F)(F)C(F)(F)OC(F)(F)F` is “inactive”; for `C=CC(=O)OCC(F)(F)C(F)F` it is “inactive”.
For the compound `O=S(=O)(F)C(F)(F)C(F)(F)C(F)(F)C(F)(F)C(F)(F)C(F)(F)C(F)(F)C(F)(F)F`, the result was inactive.
On the same count and under the same terms, under `O=c1ssc(Cl)c1Cl` stands “inactive”.
Consider `O=C(O)C(F)(OC(F)(F)C(F)(F)C(F)(F)F)C(F)(F)F` (stereo not drawn), for which the outcome was inactive.
In the case of `N#Cc1c(-c2ccc(Cl)cc2)[nH]c(C(F)(F)F)c1Br`, the AC50 was 0.17 µM (active).
Consider `CCOP(=S)(S)OCC`, for which the outcome was inactive.
Same read-out and setting: under `Cc1c([N+](=O)[O-])cc2c(c1[N+](=O)[O-])C(C)(C)CC2(C)C` stands “inactive”; under `CCOP(=S)(OCC)SCSc1ccc(Cl)cc1`, “inactive”; under `O=C(O)C(F)(F)C(F)(F)C(=O)O`, “inactive”.
As for `O=C(O)C=CC(F)(C(F)(F)F)C(F)(F)F`, the result was inactive.
In the case of `ClC(Cl)=C(c1ccc(Cl)cc1)c1ccccc1Cl`, the AC50 was 9.75 µM (active).
As to `C=CC(=O)OCC(CC)(COC(=O)C=C)COC(=O)C=C`, the AC50 was 5.17 µM (active).
Consider `COC(=O)C(F)(F)C(F)(F)OC(F)(C(F)(F)F)C(F)(F)OC(F)=C(F)F` (stereo not drawn), for which the AC50 is 1.29 µM (active) and the result was inactive.
With `O=S1(=O)OCC2C(CO1)C1(Cl)C(Cl)=C(Cl)C2(Cl)C1(Cl)Cl` (stereo not drawn), the outcome was inactive.
On the same count and under the same terms, the entry for `CCOP(=S)(OCC)SCS(=O)(=O)CC` is “inactive”; for `CC(Cl)CN(C)C` (stereo not drawn) it is “inactive”; for `CCOP(=S)(NC(C)C)Oc1ccccc1C(=O)OC(C)C` (stereo not drawn) it is “inactive”.
On the same count and under the same terms, under `CCOP(=S)(OCC)SCn1nnc2ccccc2c1=O` stands “inactive”; under `O=P(OCC(Br)CBr)(OCC(Br)CBr)OCC(Br)CBr` (stereo not drawn), “inactive”.
Regarding `c1ccc2c(c1)sc1ccccc12`, the outcome was inactive.
For `OCC(F)(F)OC(F)(F)C(F)(F)OC(F)(F)C(F)(F)OC(F)(F)F`, the result was inactive.
In the case of `Nc1ccc([N+](=O)[O-])cc1Cl`, the outcome was inactive.
Still for that read-out and setting: the entry for `CCCCC(CC)COC(=O)c1c(Br)c(Br)c(Br)c(Br)c1C(=O)OCC(CC)CCCC` (stereo not drawn) is “inactive”.
For `CC(C)(C)c1ccccc1OP(=O)(Oc1ccccc1)Oc1ccccc1`, the outcome was inactive.
Consider `OCC(F)(F)OC(F)(F)C(F)(F)OC(F)(F)C(F)(F)OC(F)(F)CO`, for which the outcome was inactive.
For `CCCCOCCOP(=O)(OCCOCCCC)OCCOCCCC`, the result was inactive.
As for `CC(O)C(F)(F)C(F)(F)F` (stereo not drawn), the outcome was inactive.
With `CCCCC(CC)COP(=O)(Oc1ccccc1)Oc1ccccc1` (stereo not drawn), the AC50 was 0.145 µM (active).
Consider `COP(=O)(O)OC`, for which the outcome was inactive.
Still for that read-out and setting: under `COP(N)(=S)OC` stands “inactive”.

Source of the values: PubChem BioAssay (EPA / NIEHS).
